Data as given in the supplement of paper PMC3334620.
In all, about 33,000 sequences were measured (“E-score (-0.5 to 0.5)”: median about -0.043, highest 2% from about 0.37 on). The sample as a whole holds a higher share of the highest values than the screen did.

Molecular target: T1, Upc2 (UniProt Q12151)
T1 sequence: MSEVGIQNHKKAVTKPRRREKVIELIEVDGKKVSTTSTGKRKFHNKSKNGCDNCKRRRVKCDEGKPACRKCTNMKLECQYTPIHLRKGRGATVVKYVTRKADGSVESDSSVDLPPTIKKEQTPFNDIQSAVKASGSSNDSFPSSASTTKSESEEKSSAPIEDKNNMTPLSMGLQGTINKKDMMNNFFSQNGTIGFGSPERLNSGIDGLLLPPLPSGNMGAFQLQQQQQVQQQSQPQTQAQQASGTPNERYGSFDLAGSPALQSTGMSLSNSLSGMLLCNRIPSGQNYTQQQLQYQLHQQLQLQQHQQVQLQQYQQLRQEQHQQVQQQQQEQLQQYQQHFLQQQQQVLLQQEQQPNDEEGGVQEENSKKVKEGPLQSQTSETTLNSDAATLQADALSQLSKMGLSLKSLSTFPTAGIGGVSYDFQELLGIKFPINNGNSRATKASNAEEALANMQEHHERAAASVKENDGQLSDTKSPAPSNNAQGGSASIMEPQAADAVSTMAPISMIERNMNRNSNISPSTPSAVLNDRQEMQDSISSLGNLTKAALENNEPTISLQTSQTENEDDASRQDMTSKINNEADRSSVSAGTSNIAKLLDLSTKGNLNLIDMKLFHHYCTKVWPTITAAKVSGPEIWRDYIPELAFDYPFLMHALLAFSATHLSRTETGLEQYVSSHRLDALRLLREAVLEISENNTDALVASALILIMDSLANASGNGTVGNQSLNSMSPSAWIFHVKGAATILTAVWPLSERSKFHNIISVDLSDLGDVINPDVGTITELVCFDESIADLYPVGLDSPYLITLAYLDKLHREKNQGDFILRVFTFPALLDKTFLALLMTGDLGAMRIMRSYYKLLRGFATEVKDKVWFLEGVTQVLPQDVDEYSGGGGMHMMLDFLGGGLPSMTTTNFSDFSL
Assay: PBM E-score (8-mer binding enrichment) (E-score (-0.5 to 0.5)); higher = stronger / more preferred TF binding
Conditions: protein concentration: 200 nM; construct: GST-full length
Method in brief: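 GST-tagged yeast TFs (full-length or DNA-binding domain) were made by PURExpress in vitro transcription/translation and applied at about 100-200 nM to universal all-10-mer Agilent arrays. The arrays were made double-stranded by primer extension, on fresh or once-stripped slides. Bound protein was detected with fluorescent anti-GST, and scans were normalised with masliner. Each ungapped eight-base word, pooled with its reverse complement, received an E-score (modified Wilcoxon-Mann-Whitney statistic) from the Universal PBM Analysis Suite.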

Row | Sequence | PBM E-score
1 | CACATAGG | -0.207
2 | AAGGCACC | -0.24
3 | CGTCGTTA | 0.376
4 | AAGGAACG | 0.347
5 | AAGTCGTA | 0.416
6 | GGAACTGA | -0.0729
7 | CGTGCACG | 0.134
8 | CTCGTCGC | 0.0828
9 | CGTTTAAG | 0.468
10 | CGGCATAG | -0.0559
11 | CAGACTGA | -0.0971
12 | ATCATCTA | -0.0847
13 | CTGGCGAA | -0.174
14 | CGGGCATC | 0.0742
15 | CCTCGTAA | 0.444
16 | AGCGTATG | 0.268
17 | CTCGAACA | -0.00626
18 | ATACGGCC | 0.416
19 | GACCGTGA | -0.166
20 | CTATACCC | 0.0307
21 | CAAACGTA | 0.259
22 | ATGCGTGC | 0.03
23 | ATTGGATG | 0.03
24 | CCAATCGG | -0.174
25 | CGTAAATC | 0.352

Row | Sequence | PBM E-score
26 | AGTCGAAG | -0.273
27 | ATCGTAAC | 0.372
28 | GTCGTTCA | 0.467
29 | TAAAGCCA | 0.0825
30 | GACGCTCC | -0.0386
31 | CGCACTAC | -0.0438
32 | ACGGTACT | 0.0352
33 | ATGTCGTC | -0.0259
34 | CTCGGCGC | 0.069
35 | GTCCCGTA | 0.25
36 | CTAACCGC | 0.0621
37 | GCCTCGAA | 0.00343
38 | CTACGAAA | 0.272
39 | ATTTCGCC | 0.131
40 | AGCGTATA | 0.444
41 | AACCGTAA | 0.233
42 | AGTGCTAT | -0.0648
43 | ATAAGCGA | 0.347
44 | CTAATTCA | -0.0938
45 | CACGATAA | 0.074
46 | GCTCATCA | -0.195
47 | ATTCGTGC | -0.094
48 | GAGCAGCA | -0.098
49 | GGGTCGAA | 0.0267
50 | GCGACGGA | 0.0438

Row | Sequence | PBM E-score
51 | CGTCTAGA | 0.121
52 | AACGACCA | 0.405
53 | GGTTAAAC | 0.232
54 | GTTACGGA | 0.233
55 | GAAACGCA | -0.059
56 | GTTACGAA | 0.409
57 | ACTCTATA | 0.0319
58 | GTGCCAAC | -0.0672
59 | CATACGAG | 0.486
60 | GGTTCCCA | -0.0861
61 | TTACGAAA | 0.41
62 | ACACGGGG | -0.0346
63 | AATCACCG | 0.00219
64 | AGGACTTG | -0.287
65 | ATCTACGA | 0.313
66 | ACGCGAGG | 0.219
67 | CGTTTATC | 0.425
68 | AGCTCGTA | 0.473
69 | CCTACAGC | -0.334
70 | CATTTCGA | 0.0247
71 | GCCGTAGA | 0.189
72 | CTTCACGC | 0.0017
73 | ATTGTACC | 0.115
74 | ACGTACGC | 0.254
75 | CCGTTTTA | 0.118

Row | Sequence | PBM E-score
76 | TACAGCAA | 0.138
77 | ACCGATCC | -0.0521
78 | AGGACAGA | -0.347
79 | ACCGACAT | 0.199
80 | CGCGTACG | 0.4
81 | AATAACGT | 0.133
82 | CAAGACAA | -0.0401
83 | GTTCTCCA | -0.109
84 | CTTCATAA | -0.121
85 | ACTTACGA | 0.382
86 | AATTGAGC | -0.0691
87 | CGCTACGA | 0.421
88 | CCTATACA | 0.151
89 | CATTGCGA | -0.0248
90 | CCGTTTCA | 0.159
91 | ACGAGTAG | 0.368
92 | GGAACGAA | 0.464
93 | GTGCGTTA | 0.0729
94 | CGTTCAAA | 0.369
95 | AAAATACG | 0.346
96 | TACGACTA | 0.437
97 | ATTTAGAA | -0.14
98 | CTTAACCA | -0.0796
99 | ACCGTAGG | -0.135
100 | CTCCACCC | -0.189

Row | Sequence | PBM E-score
101 | GCGTATCA | 0.182
102 | AGGTTCAA | -0.0255
103 | ACTGCAGG | -0.156
104 | AGTTTAAG | 0.0878
105 | GAACTGCA | -0.0845
106 | CGACCAGA | 0.0386
107 | ACGTATAC | 0.445
108 | AGTGCCAT | -0.133
109 | GCAGTAGC | -0.174
110 | GTTTCACA | 0.00208
111 | ATCTCGTA | 0.464
112 | GCGAGTTA | 0.116
113 | AGTATACC | 0.124
114 | CAGCCTCA | -0.0411
115 | ACGTACGG | 0.354
116 | TATCAGGA | 0.0996
117 | ATAGTTTC | -0.0466
118 | CGGTACCA | -0.0953
119 | CGTTCGTA | 0.45
120 | GAGTAACC | 0.101
121 | GCGTTTAA | 0.4
122 | CTGTATAC | 0.281
123 | TAATTGGA | -0.00998
124 | AGGTCTCA | -0.221
125 | CAAATCTG | -0.272

Row | Sequence | PBM E-score
126 | ACGAAAGG | 0.32
127 | CATCATTA | -0.0416
128 | AACGAGAG | 0.425
129 | AATTCGTA | 0.433
130 | AATCGTAC | 0.43
131 | CTAACGAG | 0.343
132 | GGCCTCTA | -0.0932
133 | GTTCTCTA | 0.102
134 | GTATCGAA | 0.142
135 | CTTCGTAC | 0.458
136 | ATCCGTAC | 0.366
137 | AGGCCGTA | 0.355
138 | AAAATAGG | -0.0506
139 | CTGTACAG | 0.158
140 | CGCAAACG | 0.412
141 | AAATAGAA | -0.0216
142 | CGGGATAC | 0.18
143 | GGCGTACA | 0.269
144 | GCCGTTTA | 0.465
145 | CTATACGC | 0.458
146 | AAGAGGTC | -0.186
147 | ACCAAACC | -0.0475
148 | CTAAATTC | 0.0497
149 | GAGTCAAA | -0.229
150 | CTTTTATC | 0.00372

Row | Sequence | PBM E-score
151 | AAGATTGA | -0.156
152 | ACTCGGTC | 0.0379
153 | AGTGGATC | -0.0691
154 | CACGAAAA | 0.134
155 | CATAAACA | -0.00956
156 | CCAACGAG | 0.091
157 | AGCCGTGG | -0.17
158 | ACCGTAAG | 0.185
159 | AATAGCCT | -0.081
160 | ACATTTTA | 0.187
161 | GAAAACTC | -0.114
162 | CCTGTACA | -0.0382
163 | GACGAAGC | 0.00181
164 | GGCTCGAA | -0.0434
165 | ACCCTGGA | -0.0506
166 | CTCGTTGC | 0.356
167 | ATTAACGC | 0.143
168 | AGAAGAAG | -0.0336
169 | CGTTGTTA | 0.0821
170 | ACGAGATC | 0.408
171 | CCGTATCC | 0.331
172 | CCAAGTGG | -0.186
